Test results published in PubChem BioAssay AID504327 (National Center for Advancing Translational Sciences (NCATS), 2011).
Where “and” joins values, the source holds several entries; their conditions need not be identical. Equal values may be shown once. Screen size: about 390,000 compounds; about 820 (0.21%) were called active. Entries that show only a call come without a potency. Roughly 3% stayed inconclusive and do not appear here. Calls follow the shape of the dose curve; as a rule, active = well fitted inhibition curve with a large enough effect; inconclusive = small, poorly fitted or top-dose-only effect, or another doubt; inactive = no such curve, though single readings can be large or run the other way. The sample as a whole holds a higher share of actives than the screen did. The source holds several records for some structures; these can differ, active in one and inactive in another.

Molecular target: Histone acetyltransferase KAT2A (Homo sapiens) (UniProt Q92830)
Sequence (Q92830 whole entry, looked up): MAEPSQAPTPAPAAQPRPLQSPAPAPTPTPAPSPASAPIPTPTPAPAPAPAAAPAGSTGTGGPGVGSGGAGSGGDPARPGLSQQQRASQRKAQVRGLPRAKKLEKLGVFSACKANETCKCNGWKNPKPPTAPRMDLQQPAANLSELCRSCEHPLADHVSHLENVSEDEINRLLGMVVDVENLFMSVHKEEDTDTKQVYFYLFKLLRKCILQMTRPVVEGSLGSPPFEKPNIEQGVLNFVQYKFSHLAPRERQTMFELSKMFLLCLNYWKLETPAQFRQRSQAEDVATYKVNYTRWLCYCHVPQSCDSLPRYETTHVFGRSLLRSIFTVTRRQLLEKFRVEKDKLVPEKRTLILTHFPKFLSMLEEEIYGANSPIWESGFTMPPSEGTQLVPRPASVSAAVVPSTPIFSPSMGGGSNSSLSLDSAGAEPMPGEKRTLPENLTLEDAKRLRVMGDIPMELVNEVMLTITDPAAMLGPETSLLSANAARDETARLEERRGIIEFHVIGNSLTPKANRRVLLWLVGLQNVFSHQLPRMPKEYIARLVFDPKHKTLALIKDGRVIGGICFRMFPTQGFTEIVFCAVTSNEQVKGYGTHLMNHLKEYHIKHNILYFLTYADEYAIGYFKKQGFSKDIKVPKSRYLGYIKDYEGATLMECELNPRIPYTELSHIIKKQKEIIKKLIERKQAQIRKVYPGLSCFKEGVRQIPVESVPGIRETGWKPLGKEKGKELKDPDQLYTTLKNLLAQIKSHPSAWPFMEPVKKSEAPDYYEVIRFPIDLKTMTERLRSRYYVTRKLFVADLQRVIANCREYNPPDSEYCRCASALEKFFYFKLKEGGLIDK
Assay: qHTS Assay for Inhibitors of GCN5L2
Settings: GCN5L2 HAT assay, ThioGlo1 CoA-SH fluorescence; series mostly up to 58.9 µM
Summary of the method: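 qHTS, 1536-well. 20nM enzyme, pH 7.5 HEPES/EDTA/Tween-20 buffer; 15 min compound preinc., RT. Start: 75uM H3(1-25), 70uM AcCoA, 50uM ThioGlo1. Read Ex340/Em540 at t=0 (autofluorescence flag) and t=20 min.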
Potency is read from the fitted curve at half-maximal effect.

Compound	Potency
CCOCCOC(=O)C(C)Oc1ccc(Oc2ncc(C(F)(F)F)cc2Cl)cc1 (stereo not drawn)	inactive
CC(C)=CCN1CCC2(CCc3ccccc32)CC1	inactive
Cc1c(C)n(Cc2ccc(Cl)cc2)c2ccc(C(=O)N3CCN(c4ccccc4F)CC3)cc12	inactive
CC(C)C(NS(=O)(=O)c1ccc(-c2ccc(Br)cc2)cc1)C(=O)O (stereo not drawn)	inactive
CC(O)[C@@H](N)C(=O)O (stereo partly drawn)	inactive
CCOC(=O)Cn1c(=O)sc2cccc(Cl)c21	inactive
O=C(Nc1ccccc1)N[C@H]1C[C@H](C(=O)O)Nc2cc(Cl)cc(Cl)c21	inactive
Oc1ccc(-c2c(-c3ccccc3)nn3c(C(F)(F)F)cc(C(F)(F)F)nc23)cc1	inactive
O=C(c1cc(C(F)(F)F)cc(C(F)(F)F)c1)N1CCC2(CCCN(c3ccccn3)C2)CC1	inactive
C=C1O[C@@](CO)(n2cnc3c(N)ncnc32)[C@H](O)[C@@H]1O	inactive
CC1=C/C(=N\OS(=O)(=O)c2ccccc2)C=CC1=O	14.1 µM (active)
O=C(NCc1ccccn1)c1ccc2nc(-c3ccco3)c(-c3ccco3)nc2c1	11.2 µM (active)
C[C@]12CC[C@@H]3C(=CCc4cc(O)ccc43)[C@@H]1CCC2=O	inactive
C#CCCCCCCCCCCCCCCCC(=O)O	inactive and 11.2 µM (active)
O=C(c1cc(C(F)(F)F)cc(C(F)(F)F)c1)N1CCC[C@@]2(CCN(c3ccccn3)C2)C1	inactive
COCCn1c(=O)c(-c2ccccc2)nc2cnc(N3CCOCC3)nc21	inactive
FC(F)(F)Oc1ccc(-c2cn3cccnc3n2)cc1	inactive
COc1ccccc1-c1nc(NCc2cccs2)c2ccccc2n1	inactive
Cc1c(C(=O)OC(C)C)sc(NC(=O)c2cccnc2)c1C#N	3.16 µM (active)
Nc1nc2[nH]c(=O)c(=O)[nH]c2c(=O)[nH]1	inactive
N#CCCn1c(=O)c(-c2cc(F)cc(F)c2)nc2cnc(Oc3ccccc3)nc21	inactive
C=C1C(=O)C23C(O)C1CCC2[C@]12COC3(O)C(O)C1C(C)(C)CC[C@H]2O (stereo partly drawn)	inactive
C=CCC1CCC(=O)N2CCCC12 (stereo not drawn)	inactive
O=C(Nc1cccc(C(F)(F)F)c1)c1ccc(N2CCNCC2)c([N+](=O)[O-])c1	inactive
H-EHIPA-OH	inactive
CC(CCC(=O)O)C1CCC2C3C(O)C[C@@H]4CC(O)CC[C@@]4(C)C3CC[C@@]12C (stereo partly drawn)	inactive

Compound	Potency
CC(C)c1ccc(Cn2c(COc3ccccc3)nc3ccccc32)cc1	inactive
O=C(c1csnn1)N1CCC[C@@]2(CCN(c3cccc(-c4ccccc4)c3)C2)C1	inactive
CCNc1ncc2nc(CCc3ccccc3)c(=O)n(-c3ccc(OC)cc3)c2n1	inactive
COCCNc1ncnc2ccc(-c3cccnc3)cc12	inactive
O=C1NS(=O)(=O)c2ccccc21	inactive
OCCN1CCN(CC/C=C2\c3ccccc3Sc3ccc(C(F)(F)F)cc32)CC1	inactive
COc1ccccc1CNc1ncnc2ccc(-c3c(C)noc3C)cc12	inactive
COc1ccc(S(=O)(=O)N2CCN(c3ccc(F)cc3)CC2)cc1-c1noc(C)n1	inactive
COc1ccc(CCCOC(Cn2ccnc2)c2ccc(OC)cc2)cc1 (stereo not drawn)	inactive
N#Cc1cccc(-c2nc3cnc(N4CCNCC4)nc3n(C3CC3)c2=O)c1	28.2 µM (active)
C=C(C)C1CC=C(CO)CC1 (stereo not drawn)	inactive
CCCCCCCCCCCC(=O)O	inactive
FCOC(C(F)(F)F)C(F)(F)F	inactive
O=C(Cc1ccc(S(=O)(=O)N2CCOCC2)s1)N1CCN(c2ccc(C(F)(F)F)cc2[N+](=O)[O-])CC1	inactive
Nc1ncnc2c1c(I)cn2[C@@H]1C[C@H](N)[C@@H](O)[C@H]1O	inactive
CCN(c1ccccc1)S(=O)(=O)c1cc(C(=O)NCc2ccccn2)ccc1C	inactive
COc1ccc(-c2cn3cccnc3n2)cc1	31.6 µM (active)
CCCCC/C=C\CC1OC1CCCCCCCC(=O)O (stereo not drawn)	inactive
O=C(CN(c1cc(C(F)(F)F)ccc1Cl)S(=O)(=O)c1ccccc1)NCc1cccnc1	inactive
Cn1cc(-c2nc3cnc(N4CCNCC4)nc3n(CCC#N)c2=O)c2ccccc21	inactive
Cc1nc2cnc(N3CCNCC3)nc2n(CCc2ccccc2)c1=O	inactive
CCOc1ccc(NC(=O)c2ncoc2-c2ccco2)cc1	inactive
Cc1cccc(CNc2cc(-c3ccccc3Cl)ncn2)c1	inactive
CCCCCCCC/C=C\CCCCCCCC(=O)OC[C@H](CO)OC(C)=O	inactive
CCCCCCCCCc1ccc(OCCOCCOCCOCCOCCOCCOCCOCCOCCO)cc1	inactive
CC(C)=CCC/C(C)=C/CC/C(C)=C/CC/C(C)=C/CO	inactive

Compound	Potency
COc1ccc(NC(=O)COCc2cc(-c3ccco3)on2)cc1	inactive
O=c1c(CCc2ccccc2)nc2cncnc2n1C1CC1	inactive
Nc1nc2nc(Cl)[nH]c2c(=O)[nH]1	inactive
CC(=O)OCC(=O)[C@@]1(O)CCC2C3CCC4=CC(=O)CC[C@]4(C)C3C(=O)C[C@]21C (stereo partly drawn)	inactive
Cc1ccc(-c2nn(-c3ccccc3)cc2/C=C2\SC(=S)N(CCCCCC(=O)O)C2=O)o1	25.1 µM (active)
Oc1ccc2c(c1)OCC1c3cc4c(cc3OC21)OCO4 (stereo not drawn)	inactive
O=C(/C=C/c1cccc(F)c1)NC1CC1	inactive
NCCCCC(N)C(=O)O (stereo not drawn)	inactive
CC(C)(C)C(=O)Nc1ccc(-c2cn3cccnc3n2)cc1	inactive
CC(=O)N(c1ccc2oc(=O)sc2c1)S(=O)(=O)c1ccc(C)cc1	inactive
NCCCNCCCCN(CCCN)/[N+]([O-])=N/O	inactive
CC(C)(O)CCC(O)[C@@](C)(O)C1CC[C@]2(O)C3=CC(=O)C4CC(O)C(O)C[C@]4(C)C3CC[C@]12C (stereo partly drawn)	inactive
COc1ccc(CNc2ncncc2-c2ccccc2C)c(OC)c1	inactive
O=C(O)CCCCC(=O)O	inactive
CC1O[C@@H](Oc2c(-c3ccc(O)c(O)c3)oc3cc(O)cc(O)c3c2=O)C(O)C(O)C1O (stereo partly drawn)	inactive
Cc1ccccc1-c1ccc(C(=O)O)s1	inactive
O=c1c(-c2ccc(F)cc2)nc2cnc(N3CCNCC3)nc2n1Cc1cccs1	inactive
Cn1cc(-c2nc3cncnc3n(-c3ccccc3)c2=O)c2ccccc21	inactive
Cc1ccc(C)n1C(Cc1ccccc1)C(=O)O (stereo not drawn)	22.4 µM (active)
O=c1c(O)c(-c2ccc(O)cc2)oc2ccccc12	inactive
OCC(CO)NC1C[C@](O)(CO)[C@@H](O)[C@H](O)[C@H]1O (stereo partly drawn)	inactive
C=CCOC(=O)C(=C)C	inactive
Fc1ccc(Cl)cc1-c1nc(Nc2ccncc2)c2nccnc2n1	inactive
CO[C@@]12[C@@H](COC(N)=O)C3=C(C(=O)C(C)=C(N)C3=O)N1C[C@@H]1N[C@@H]12	inactive
COc1ccc(N2CCN(S(=O)(=O)c3ccc(-c4coc(C)n4)cc3)CC2)cc1	inactive
Nc1nc2c(nc(Cl)n2C2OC(CO)C(O)C2O)c(=O)[nH]1 (stereo not drawn)	inactive

Compound	Potency
Cc1ccccc1NC(=O)c1cnn(-c2ccccc2)c1NC(=O)c1ccco1	inactive
CC1=C(/C=C/C(C)=C/C=C/C(C)=C/C=C/C=C(C)/C=C/C=C(C)/C=C/C(=O)[C@]2(C)C[C@@H](O)CC2(C)C)C(C)(C)C[C@H](O)C1	inactive
O=P(O)(O)C(O)c1ccc2ccccc2c1 (stereo not drawn)	inactive
COc1ccc(CNc2ncnc3ccc(-c4cccnc4)cc23)c(OC)c1	inactive
CN1CCN(c2ncc3nc(-c4ccc(Cl)cc4)c(=O)n(-c4ccccc4)c3n2)CC1	inactive
Cc1ccc(/C(=C/CN2CCCC2)c2ccccn2)cc1	inactive
CC(=O)N1CCN(C(=O)c2cc(-c3ccc(C)o3)nc3ccccc23)CC1	20 µM (active)
COc1ccc(-c2nc3ccc(C(=O)NCc4ccc(C)cc4)cc3nc2-c2ccc(OC)cc2)cc1	inactive
CN1CCN2c3ccccc3Cc3ccccc3[C@@H]2C1	inactive
CCC(CCC(C)C1CCC2C3CC=C4CC(O)CC[C@@]4(C)C3CC[C@@]12C)C(C)C (stereo partly drawn)	inactive
CC1OC(OCC2OC(Oc3c(-c4ccc(O)c(O)c4)oc4cc(O)cc(O)c4c3=O)C(O)C(O)C2O)[C@@H](O)C(O)C1O (stereo partly drawn)	inactive
Cc1cnc(CNc2cc(-c3c(C)noc3C)ncn2)cn1	inactive
CS(=O)(=O)N1CCC2(CC1)CN(Cc1ccccc1)C2	inactive
Cc1cn([C@H]2CC(F)[C@@H](CO)O2)c(=O)[nH]c1=O (stereo partly drawn)	inactive
CC[C@H](C)[C@H](NC(=O)[C@@H](N)CCC(=O)O)C(=O)N[C@@H](CC(C)C)C(=O)N[C@@H](CC(=O)O)C(=O)N[C@H](C(=O)N1CCC[C@H]1C(=O)N[C@@H](CO)C(=O)N[C@H](C(=O)O)[C@@H](C)O)C(C)C	inactive
C[C@@H]1C(c2ccc(F)cc2)=NN(c2ccc(Br)cc2)[C@H]1C(=O)N1CCOC1=O	inactive
COc1ccc2[nH]cc(CCNc3ncnc4ccc(-c5ccc(C(=O)N(C)C)cc5)cc34)c2c1	inactive
C=CC(=O)c1ccc2ccccc2c1	inactive
O=c1c(-c2cc(F)cc(F)c2)nc2cnc(Oc3ccccc3)nc2n1C[C@H]1CCCO1	inactive
COc1ccc2[nH]cc(CCNc3nc(-c4cccc(NS(C)(=O)=O)c4)nc4ccccc34)c2c1	inactive
CC1C(=O)Nc2ccc(S(=O)(=O)N3CCN(c4ccccc4F)CC3)cc2NC1=O (stereo not drawn)	39.8 µM (active)
COc1ccc(C(=O)N2CCC3(CCCN(C(c4ccccc4)c4ccccc4)C3)CC2)cc1	inactive
Cc1ccc(CC2(O)CCN(CCOc3ccc(O)cc3)CC2)cc1	inactive
COCCn1c(=O)c(-c2cccs2)nc2cncnc21	inactive
Cc1ccnc(-n2sc3ccccc3c2=O)n1	3.16 µM (active)
